Screening data (PubChem)
Hits are enriched below; roughly 21% of the tested compounds scored in any of these assays.
Pf growth 48h: Primary qHTS for delayed death inhibitors of the malarial parasite plastid, 48 hour incubation; P. falciparum luciferase growth in erythrocytes, 48 h; Potency, µM (top dose mostly 28.7 µM), usual class: inhibitors; actives 5.9% (n = 310,000); AID 504832, 2011
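Read-out is firefly luciferase luminescence from an integrated reporter in P. falciparum, so falling signal marks reduced parasite growth. Infected erythrocytes were at 2% hematocrit and 0.1% parasitemia (final) in Albumax-supplemented RPMI 1640.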
CHX counter: Cycloheximide Counterscreen for Small Molecule Inhibitors of Shiga Toxin. cell reporter, cycloheximide protein synthesis inhibition counterscreen. max response, %. actives 12% (n = 300,000); in the data active means max response mostly above about 13%, no sharp cut-off; inactive means mostly below about 14%; further: read at 38.3 µM for the half of the compounds with a filed dose
Shiga toxin inh: A qHTS for Small Molecule Inhibitors of Shiga Toxin; AID 2315, 2010; inhibition, % at 38.7 µM; Vero cells, Shiga toxin protein synthesis inhibition reporter; actives 9.2% (n = 290,000); in the data active means inhibition mostly above about 28%, no sharp cut-off; inactive means mostly below about 43%
Pf growth 96h: Primary qHTS for delayed death inhibitors of the malarial parasite plastid, 96 hour incubation | actives 6.9% (n = 320,000) | Potency, µM (doses to about 28.7 µM), actives largely listed as inhibitors | P. falciparum luciferase reporter growth, 96 h | AID 504834, 2011
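Cell-based qHTS: luciferase-tagged P. falciparum in erythrocytes (2% hematocrit, 0.05% parasitemia final) incubated with compounds for 96 hours, 37 C, 5% CO2; luciferase detection reagent then added and luminescence measured.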
Large screens that a line does not name were inactive. Unless noted, the call rests on the fitted dose curve; in most records, active means well fitted inhibition curve with a large enough effect; inconclusive means small, poorly fitted or top-dose-only effect, or another doubt; inactive means no such curve, though single readings can be large or run the other way.

C=CCNC(=O)c1c(Cl)cnn1-c1ccc(C)cc1	CHX counter 44.2, Shiga toxin inh 69.2
Cc1ccc(-c2[nH]nc3c2C(c2ccccc2OC(=O)N2CCOCC2)C(C#N)=C(N)O3)cc1 (stereo not drawn)	Pf growth 48h inconclusive, Pf growth 96h 10.4µM
CC(=O)Nc1ccc(S(=O)(=O)NC2C3(C)CCC(C3)C2(C)C)cc1 (stereo not drawn)	none
O=C(c1ccccc1)c1nn(-c2ccc(Cl)cc2)cc1C(=O)c1cc2ccccc2oc1=O	Pf growth 96h inconclusive (no result: Pf growth 48h)
COc1ccc(OC(=O)Nc2ccccc2)cc1	CHX counter 32, Shiga toxin inh 98 (no result: Pf growth 96h)
CCOc1ccc(CNC(=O)Cn2c(=O)c3cccn3c3ccccc32)cc1	Pf growth 96h inconclusive
CC(=O)c1cc(C)ccc1OC(=O)c1cccnc1	Pf growth 96h 9.3µM
Cc1ccc(Cl)cc1N1CCN(C(=O)CN(c2ccccc2)S(=O)(=O)N(C)C)CC1	Pf growth 48h inconclusive
CCOC(=O)Oc1c(OC)cc(C(=O)O[C@@H]2C[C@@H]3CN4CCc5c([nH]c6cc(OC)ccc56)[C@H]4C[C@@H]3[C@H](C(=O)OC)[C@H]2OC)cc1OC	Pf growth 48h 2.62µM, Pf growth 96h 2.94µM (no result: CHX counter, Shiga toxin inh)
O=C(CSc1ccccn1)Nc1ccc2c(c1)OCCO2	CHX counter 54.5, Shiga toxin inh 88.8
Cc1ccc(OCC(=O)Nc2nnc(S(=O)(=O)N3CCC(C)CC3)s2)cc1	Pf growth 96h inconclusive
COc1ccc(-c2[nH]nc3c2C(c2ccccc2OC(=O)N2CCOCC2)C(C#N)=C(N)O3)cc1 (stereo not drawn)	Pf growth 48h inconclusive
O=C(COc1ccc(Cl)cc1)N/N=C/c1cccc2cccnc12	none
O=C(OCC(=O)N1CCCC1)c1ccccc1O	CHX counter 54, Shiga toxin inh 103
COC(=O)CCCn1nc(NC(=O)COc2ccc(F)cc2)cc1C	none
O=c1cc(O)c2ccccc2n1Cc1ccccc1F	none
Cc1ccc(NC(=O)CCSc2ccccn2)cc1	CHX counter 59, Shiga toxin inh active
Cc1ccc(NC(=O)c2c3c(nc4ccccc24)CCC3)cc1S(=O)(=O)N(C)C	CHX counter 37.2, Shiga toxin inh 50.3, Pf growth 96h inconclusive
COc1ccccc1OCCC(=O)NNC(=O)c1ccccc1F	none (no result: CHX counter, Shiga toxin inh)
O=C(CN1CCCC1)Nc1ccc(-c2nc3cc(NC(=O)CN4CCCC4)ccc3o2)cc1	Pf growth 48h 2.33µM, CHX counter 33.3, Shiga toxin inh 72.8, Pf growth 96h inconclusive
CC(C)(C)NC(=S)N/N=C/c1cccnc1	none
CC(=O)Nc1cccc(N/C=C(\C=O)c2nc3ccccc3o2)c1	CHX counter 29.0, Shiga toxin inh 35.6
Cc1nc2ccc(C(=O)N/N=C/c3ccccc3O)cc2[nH]1	Pf growth 48h inconclusive, CHX counter 44, Shiga toxin inh 84, Pf growth 96h inconclusive
CC(C)(C)c1csc(N/N=C/c2cccnc2)n1	Pf growth 48h 13.1µM, CHX counter 36.6, Shiga toxin inh 126.7, Pf growth 96h inconclusive
CCC(C)N1C(=O)S/C(=C/c2ccc3c(c2)n(C)c(=O)n3C)C1=O (stereo not drawn)	CHX counter 30.2
CC(C)Oc1ccc(CNC(=O)Cn2c(=O)c3cccn3c3cccnc32)cc1	Pf growth 96h 14.7µM
COc1cc(CNC(=O)c2cccc(COc3ccc(Cl)cc3)c2)cc(OC)c1	CHX counter 51.6, Shiga toxin inh 112.6
CC(C)CCNC(=O)c1cc(S(=O)(=O)N2CCc3ccccc32)cn1C	Pf growth 96h 1.17µM
Cc1ccc(S(=O)(=O)NCC(C)n2nc(C)nc2C)cc1 (stereo not drawn)	none
CC(=O)Nc1ccc(NC(=O)Oc2ccccc2)cc1	Pf growth 96h inconclusive
N/C(=N\N=C\c1cccc([N+](=O)[O-])c1)c1nonc1N	CHX counter 49.7, Shiga toxin inh 75.7
CCOC(=O)c1cc(-c2ccccc2)sc1NC(=O)C(C)N1C(=O)c2ccccc2C1=O (stereo not drawn)	none
Fc1cc(Br)ccc1Nc1nc2ccccc2n2nnnc12	CHX counter 26.9, Shiga toxin inh 42.5
CCOC(=O)N1CCN(C(=O)c2cn(C)c3ccc(S(=O)(=O)N4CCOCC4)cc3c2=O)CC1	Pf growth 96h 11.7µM
Cc1cccc(C(=O)NCCCNC(=O)c2cccnc2)c1	none
COc1ccc(-c2[nH]nc3c2C(c2ccc(OC(=O)N4CCOCC4)cc2)C(C#N)=C(N)O3)cc1 (stereo not drawn)	Pf growth 96h 13.1µM
N#C/C(=C\c1ccccc1)C(=O)OCC(=O)N1CCCC1	Pf growth 48h 9.3µM
O=C1c2c(O)cc(O)cc2O[C@H](c2ccc(O)c(O)c2)C1O (stereo partly drawn)	none (no result: Pf growth 48h, Pf growth 96h)
Cc1ccc(NC(=O)Nc2ccc3c(c2)N(C)C(=O)CS3)nc1	Pf growth 48h inconclusive, Pf growth 96h inconclusive
COC(=O)c1ccccc1NC(=O)CSc1nc2sc3c(c2c(=O)[nH]1)CCCC3	none (no result: Pf growth 48h, Pf growth 96h)
Cc1ccc2nc(NC(=O)Cn3cc4c(n3)CCCCC4)sc2c1	CHX counter 16.0
CC(C)(C)c1ccc(OC(=O)c2cccnc2)cc1	CHX counter 18, Pf growth 96h inconclusive
O=C(OCC(=O)N1CCCC1)c1ccccc1OCc1ccccc1	CHX counter 21
CCOC(=O)C1=C(C)NC(=O)NC1c1ccc2c(c1)OCO2 (stereo not drawn)	none
N=c1ccn(Cc2ccc(Cl)cc2Cl)cc1	Pf growth 96h 1.5µM (no result: Pf growth 48h)
Cc1cc(NC(=O)CSCC(=O)N(c2cccc(Cl)c2)C(C(=O)NC2CCCCC2)c2ccc(O)c(O)c2)no1 (stereo not drawn)	Pf growth 48h inconclusive, Pf growth 96h 9.28µM
CCOc1ncccc1C(=O)OCC(=O)Nc1ccc2c(c1)OCCO2	none (no result: CHX counter, Shiga toxin inh)
CCCCC/C=C\C/C=C\C/C=C\C/C=C\CCCC(=O)N[C@H](C)CO	none (no result: Pf growth 48h, Pf growth 96h)
CCOC(=O)[C@H]1[C@H]2COc3ccc(Cl)cc3[C@@H]2N2C(=O)CN(CC3CCCO3)C(=O)[C@@]12C (stereo partly drawn)	Pf growth 96h inconclusive (no result: CHX counter, Shiga toxin inh)
O=C1C2CCN(CC2)[C@@H]1Cc1ccc2ccccc2c1O	CHX counter 33.0, Shiga toxin inh 40.2
COCCOC(=O)c1c(NC(=O)CN2c3ccccc3CC2C)sc(C(N)=O)c1C (stereo not drawn)	Pf growth 48h 12µM, Pf growth 96h inconclusive
O=C(COC(=O)c1c2ccccc2cc2ccccc12)NCC(F)(F)F	none
CC(OC(=O)C1CC1C)C(=O)Nc1ccc(Cl)cn1 (stereo not drawn)	Pf growth 48h inconclusive (no result: CHX counter, Shiga toxin inh)
COC(=O)C1C(O)CCC2CN3CCc4c([nH]c5ccccc45)C3CC21 (stereo not drawn)	none
C/C(=N\NC(=O)c1nn(C)cc1Br)c1cccc(NC(=O)C2CCCC2)c1	CHX counter 65, Shiga toxin inh 102
O=C(CN1CCC(c2nc3ccccc3s2)CC1)N1CCCCC1	none
N#C/C(=C\c1ccccc1)C(=O)N1CCC(C(N)=O)CC1	none
Oc1cc2c(cc1CN1CCN(c3ccccc3)CC1)CCC2	Pf growth 48h 1.7µM, Pf growth 96h 2.6µM
CCOc1ccc(OCC)c(NC(=O)c2nnn(CC(=O)Nc3cc(C)cc(C)c3)c2N)c1	Pf growth 96h inconclusive
CCOC(=O)CCNC(=O)N1CCCC(N2CCN(c3ccc(OC)cc3)CC2)C1 (stereo not drawn)	Pf growth 96h 2.94µM (no result: Shiga toxin inh)
